# Test results taken from the supplement of paper PMC4022240.
# ± gives the standard deviation.
# T1: HaloTag-ATRX ADD domain (163-292)
# T1 chain: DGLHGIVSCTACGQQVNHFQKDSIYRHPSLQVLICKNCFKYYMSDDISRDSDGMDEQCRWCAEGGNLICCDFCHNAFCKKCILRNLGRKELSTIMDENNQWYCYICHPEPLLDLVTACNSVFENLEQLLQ
# Molecular target: T1, HaloTag-ATRX ADD domain (163-292)
# Assay: peptide microarray binding signal (635 nm), min-max normalized on array (fraction of array maximum); higher = stronger binding
# Settings: peptide region: Unmod H4 variant; binder concentration: 50 nM
# Procedure, shortened: (§1)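 Binding signal is the mean intensity of triplicate spots, min-max scaled within each library. Histone 13-mer peptide–cellulose conjugates were spotted in triplicate on nitrocellulose with a Cy3 tracer and blocked overnight at 4°C. Probing lasted 1 h at 4°C, either with biotin-labelled HaloTag reader fusions (10 nM to 1 μM) and streptavidin-Alexa Fluor 647 or with rabbit histone antibodies (1:10,000 to 1:2,000) and anti-rabbit Alexa 647. An Axon GenePix 4000B read signal at 635 nm and misprints at 532 nm.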
row,Binder,peptide microarray binding signal
1,GGVKRISGLIYEE [Unmod H4 variant G G V K R I S G L I Y E E],0.00323 ± 0.00011
2,VLRDNIQGITKPA [Unmod H4 variant V L R D N I Q G I T K P A],0.0154 ± 0.00068
3,GGKGLGKGGAKRH [Unmod H4 variant G G K G L G K G G A K R H],0.00373 ± 6.8e-05
4,KRHRKVLRDNIQG [Unmod H4 variant K R H R K V L R D N I Q G],0.00636 ± 0.00015

# Same assay, conditions: peptide region: Unmod H4 variant; binder concentration: 500 nM
row,Binder,peptide microarray binding signal
1,GGVKRISGLIYEE [Unmod H4 variant G G V K R I S G L I Y E E],0.0107 ± 0.006
2,VLRDNIQGITKPA [Unmod H4 variant V L R D N I Q G I T K P A],0.0293 ± 0.0022
3,GGKGLGKGGAKRH [Unmod H4 variant G G K G L G K G G A K R H],0.011 ± 0.0003
4,KRHRKVLRDNIQG [Unmod H4 variant K R H R K V L R D N I Q G],0.0147 ± 0.00085

# Molecular target: HaloTag-ING2 PHD (mouse Ing2 200-280)
# Assay: as above
# Settings: peptide region: Unmod H4 variant; binder concentration: 10 nM
# Procedure, shortened: as §1
row,Binder,peptide microarray binding signal
1,GGVKRISGLIYEE [Unmod H4 variant G G V K R I S G L I Y E E],0.00507 ± 0.0008
2,VLRDNIQGITKPA [Unmod H4 variant V L R D N I Q G I T K P A],0.0201 ± 0.00092
3,GGKGLGKGGAKRH [Unmod H4 variant G G K G L G K G G A K R H],0.0132 ± 0.0071
4,KRHRKVLRDNIQG [Unmod H4 variant K R H R K V L R D N I Q G],0.00549 ± 9.7e-05

# Same assay, conditions: peptide region: Unmod H4 variant; binder concentration: 100 nM
row,Binder,peptide microarray binding signal
1,GGVKRISGLIYEE [Unmod H4 variant G G V K R I S G L I Y E E],0.0272 ± 0.027
2,VLRDNIQGITKPA [Unmod H4 variant V L R D N I Q G I T K P A],0.0672 ± 0.0023
3,GGKGLGKGGAKRH [Unmod H4 variant G G K G L G K G G A K R H],0.0147 ± 0.00057
4,KRHRKVLRDNIQG [Unmod H4 variant K R H R K V L R D N I Q G],0.0208 ± 0.0048

# Molecular target: anti-H3K4me3 antibody ab8580
# Assay: as above
# Settings: peptide region: Unmod H4 variant; binder concentration: 1:2,000 dilution
# Procedure, shortened: as §1
row,Binder,peptide microarray binding signal
1,GGVKRISGLIYEE [Unmod H4 variant G G V K R I S G L I Y E E],0.000755 ± 7e-05
2,VLRDNIQGITKPA [Unmod H4 variant V L R D N I Q G I T K P A],0.0064 ± 0.00045
3,GGKGLGKGGAKRH [Unmod H4 variant G G K G L G K G G A K R H],0.000547 ± 1.1e-05
4,KRHRKVLRDNIQG [Unmod H4 variant K R H R K V L R D N I Q G],0.000774 ± 7e-06

# Same assay, conditions: peptide region: Unmod H4 variant; binder concentration: 1:10,000 dilution
row,Binder,peptide microarray binding signal
1,GGVKRISGLIYEE [Unmod H4 variant G G V K R I S G L I Y E E],0.00126 ± 5.7e-05
2,VLRDNIQGITKPA [Unmod H4 variant V L R D N I Q G I T K P A],0.0089 ± 0.0011
3,GGKGLGKGGAKRH [Unmod H4 variant G G K G L G K G G A K R H],0.00114 ± 2.3e-05
4,KRHRKVLRDNIQG [Unmod H4 variant K R H R K V L R D N I Q G],0.00114 ± 1.2e-05

# Molecular target: anti-H3K9me3 antibody ab8898
# Assay: as above
# Settings: peptide region: Unmod H4 variant; binder concentration: 1:2,000 dilution
# Procedure, shortened: as §1
row,Binder,peptide microarray binding signal
1,GGVKRISGLIYEE [Unmod H4 variant G G V K R I S G L I Y E E],0.000664 ± 7.4e-05
2,VLRDNIQGITKPA [Unmod H4 variant V L R D N I Q G I T K P A],0.00264 ± 0.00015
3,GGKGLGKGGAKRH [Unmod H4 variant G G K G L G K G G A K R H],0.0003775 ± 3.7e-06
4,KRHRKVLRDNIQG [Unmod H4 variant K R H R K V L R D N I Q G],0.000604 ± 4.7e-05

# Same assay, conditions: peptide region: Unmod H4 variant; binder concentration: 1:10,000 dilution
row,Binder,peptide microarray binding signal
1,GGVKRISGLIYEE [Unmod H4 variant G G V K R I S G L I Y E E],0.000923 ± 3.4e-05
2,VLRDNIQGITKPA [Unmod H4 variant V L R D N I Q G I T K P A],0.00323 ± 9.4e-05
3,GGKGLGKGGAKRH [Unmod H4 variant G G K G L G K G G A K R H],0.00075 ± 7.9e-06
4,KRHRKVLRDNIQG [Unmod H4 variant K R H R K V L R D N I Q G],0.00104 ± 2.8e-05

# Molecular target: T1, HaloTag-ATRX ADD domain (163-292)
# Assay: as above
# Settings: peptide region: Unmod H3 variant; binder concentration: 50 nM
# Procedure, shortened: as §1
row,Binder,peptide microarray binding signal
1,PFQRLVREIAQDF [Unmod H3 variant P F Q R L V R E I A Q D F],0.0275 ± 0.0017
2,VGLFEDTNLCAIH [Unmod H3 variant V G L F E D T N L C A I H],0.00179 ± 3.6e-05
3,RKSAPSTGGVKKP [Unmod H3 variant R K S A P S T G G V K K P],0.002821 ± 2.4e-05
4,ATGGVKKPHRYRP [Unmod H3 variant A T G G V K K P H R Y R P],0.00552 ± 0.0011
5,RKSAPATGGVKKP [Unmod H3 variant R K S A P A T G G V K K P],0.00398 ± 4.1e-05
6,ALQEASEAYLVGL [Unmod H3 variant A L Q E A S E A Y L V G L],0.001818 ± 8.5e-06

# Same assay, conditions: peptide region: Unmod H3 variant; binder concentration: 500 nM
row,Binder,peptide microarray binding signal
1,PFQRLVREIAQDF [Unmod H3 variant P F Q R L V R E I A Q D F],0.0328 ± 0.0016
2,VGLFEDTNLCAIH [Unmod H3 variant V G L F E D T N L C A I H],0.0031 ± 4.8e-05
3,RKSAPSTGGVKKP [Unmod H3 variant R K S A P S T G G V K K P],0.0103 ± 0.00037
4,ATGGVKKPHRYRP [Unmod H3 variant A T G G V K K P H R Y R P],0.00938 ± 0.0008
5,RKSAPATGGVKKP [Unmod H3 variant R K S A P A T G G V K K P],0.0111 ± 0.0002
6,ALQEASEAYLVGL [Unmod H3 variant A L Q E A S E A Y L V G L],0.00233 ± 5.1e-05

# Molecular target: HaloTag-ING2 PHD (mouse Ing2 200-280)
# Assay: as above
# Settings: peptide region: Unmod H3 variant; binder concentration: 10 nM
# Procedure, shortened: as §1
row,Binder,peptide microarray binding signal
1,PFQRLVREIAQDF [Unmod H3 variant P F Q R L V R E I A Q D F],0.01385 ± 8.4e-05
2,VGLFEDTNLCAIH [Unmod H3 variant V G L F E D T N L C A I H],0.002686 ± 1.5e-05
3,RKSAPSTGGVKKP [Unmod H3 variant R K S A P S T G G V K K P],0.00674 ± 8.2e-05
4,ATGGVKKPHRYRP [Unmod H3 variant A T G G V K K P H R Y R P],0.00537 ± 0.00055
5,RKSAPATGGVKKP [Unmod H3 variant R K S A P A T G G V K K P],0.008 ± 0.00021
6,ALQEASEAYLVGL [Unmod H3 variant A L Q E A S E A Y L V G L],0.00292 ± 5.6e-05

# Same assay, conditions: peptide region: Unmod H3 variant; binder concentration: 100 nM
row,Binder,peptide microarray binding signal
1,PFQRLVREIAQDF [Unmod H3 variant P F Q R L V R E I A Q D F],0.0259 ± 0.0054
2,VGLFEDTNLCAIH [Unmod H3 variant V G L F E D T N L C A I H],0.00241 ± 4e-05
3,RKSAPSTGGVKKP [Unmod H3 variant R K S A P S T G G V K K P],0.0212 ± 0.0031
4,ATGGVKKPHRYRP [Unmod H3 variant A T G G V K K P H R Y R P],0.0186 ± 0.0068
5,RKSAPATGGVKKP [Unmod H3 variant R K S A P A T G G V K K P],0.021 ± 0.00036
6,ALQEASEAYLVGL [Unmod H3 variant A L Q E A S E A Y L V G L],0.00206 ± 7.3e-05

# Molecular target: anti-H3K4me3 antibody ab8580
# Assay: as above
# Settings: peptide region: Unmod H3 variant; binder concentration: 1:2,000 dilution
# Procedure, shortened: as §1
row,Binder,peptide microarray binding signal
1,PFQRLVREIAQDF [Unmod H3 variant P F Q R L V R E I A Q D F],0.00315 ± 0.00022
2,VGLFEDTNLCAIH [Unmod H3 variant V G L F E D T N L C A I H],0.000472 ± 9.3e-06
3,RKSAPSTGGVKKP [Unmod H3 variant R K S A P S T G G V K K P],0.000963 ± 5e-05
4,ATGGVKKPHRYRP [Unmod H3 variant A T G G V K K P H R Y R P],0.000585 ± 3.7e-05
5,RKSAPATGGVKKP [Unmod H3 variant R K S A P A T G G V K K P],0.000831 ± 5.9e-05
6,ALQEASEAYLVGL [Unmod H3 variant A L Q E A S E A Y L V G L],0.0004719 ± 4.7e-06

# Same assay, conditions: peptide region: Unmod H3 variant; binder concentration: 1:10,000 dilution
row,Binder,peptide microarray binding signal
1,PFQRLVREIAQDF [Unmod H3 variant P F Q R L V R E I A Q D F],0.00759 ± 0.00028
2,VGLFEDTNLCAIH [Unmod H3 variant V G L F E D T N L C A I H],0.000628 ± 6.7e-06
3,RKSAPSTGGVKKP [Unmod H3 variant R K S A P S T G G V K K P],0.000799 ± 8.3e-06
4,ATGGVKKPHRYRP [Unmod H3 variant A T G G V K K P H R Y R P],0.000456 ± 1.3e-05
5,RKSAPATGGVKKP [Unmod H3 variant R K S A P A T G G V K K P],0.001312 ± 1.3e-05
6,ALQEASEAYLVGL [Unmod H3 variant A L Q E A S E A Y L V G L],0.000799 ± 8.3e-06

# Molecular target: anti-H3K9me3 antibody ab8898
# Assay: as above
# Settings: peptide region: Unmod H3 variant; binder concentration: 1:2,000 dilution
# Procedure, shortened: as §1
row,Binder,peptide microarray binding signal
1,PFQRLVREIAQDF [Unmod H3 variant P F Q R L V R E I A Q D F],0.00316 ± 0.00013
2,VGLFEDTNLCAIH [Unmod H3 variant V G L F E D T N L C A I H],0.000287 ± 7.8e-06
3,RKSAPSTGGVKKP [Unmod H3 variant R K S A P S T G G V K K P],0.000468 ± 9e-06
4,ATGGVKKPHRYRP [Unmod H3 variant A T G G V K K P H R Y R P],0.000227 ± 7.1e-06
5,RKSAPATGGVKKP [Unmod H3 variant R K S A P A T G G V K K P],0.000529 ± 1.3e-05
6,ALQEASEAYLVGL [Unmod H3 variant A L Q E A S E A Y L V G L],0.000453 ± 1.5e-05

# Same assay, conditions: peptide region: Unmod H3 variant; binder concentration: 1:10,000 dilution
row,Binder,peptide microarray binding signal
1,PFQRLVREIAQDF [Unmod H3 variant P F Q R L V R E I A Q D F],0.00427 ± 5.7e-05
2,VGLFEDTNLCAIH [Unmod H3 variant V G L F E D T N L C A I H],0.000807
3,RKSAPSTGGVKKP [Unmod H3 variant R K S A P S T G G V K K P],0.000634
4,ATGGVKKPHRYRP [Unmod H3 variant A T G G V K K P H R Y R P],0.000461 ± 8.7e-06
5,RKSAPATGGVKKP [Unmod H3 variant R K S A P A T G G V K K P],0.000692 ± 7.3e-06
6,ALQEASEAYLVGL [Unmod H3 variant A L Q E A S E A Y L V G L],0.000634
